# Rows were chosen to be rich in hits. Some 27% of all compounds tested hit in one or more screens of this group.
# CYP2C19 inh: blockers of cytochrome P450 2C19 activity – biochemical, luminescence, ADME assay, primary screen; P33261; CYP2C19 Supersomes, luciferin-H EGE luminescence, 30 min; inhibition, % at 5 µM; 96,000 tested, 21% active; AID 778, 2007;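 active = CYP2C19 inhibition above a set limit at 5 µM in the primary screen, cut at about 50% in these data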;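 note: plate controls were negative control wells for no effect and 2.5 mM tranylcypromine positive control for full effect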
# CYP2C9 act: human CYP2C9 activators, primary screen, biochemical, luminescence; recombinant CYP2C9, luciferin-H conversion; active compounds read high; factor 1 = untreated enzyme, 0 = blocked; activation factor at 5 µM; 96,000 tested, 1.4% active; Cytochrome P450 2C9 (Homo sapiens), P11712;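 active = activation factor of 2 or more for CYP2C9 at a 5 µM dose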;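 note: 0 = sulfaphenazole-blocked wells and 1 = vehicle-only wells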
# EphB4 ephrin blk: EphB4-ephrin-B2 interaction antagonists, primary screen, biochemical, TNYL-RAW peptide probe, fluorescence polarization; inhibition, % at 7 µM; AID 720, 2007; 97,000 tested, 0.15% active; EphB4 LBD / TNYL-RAW-Alexa532 peptide;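 active = inhibition above the screen-wide mean inhibition plus 3 SD, cut at about 15% in these data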;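 note: 0% = DMSO wells and 100% = excess unlabeled TNYL-RAW peptide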
# Target sequence (P54760 whole entry, looked up, the tested form may be a part): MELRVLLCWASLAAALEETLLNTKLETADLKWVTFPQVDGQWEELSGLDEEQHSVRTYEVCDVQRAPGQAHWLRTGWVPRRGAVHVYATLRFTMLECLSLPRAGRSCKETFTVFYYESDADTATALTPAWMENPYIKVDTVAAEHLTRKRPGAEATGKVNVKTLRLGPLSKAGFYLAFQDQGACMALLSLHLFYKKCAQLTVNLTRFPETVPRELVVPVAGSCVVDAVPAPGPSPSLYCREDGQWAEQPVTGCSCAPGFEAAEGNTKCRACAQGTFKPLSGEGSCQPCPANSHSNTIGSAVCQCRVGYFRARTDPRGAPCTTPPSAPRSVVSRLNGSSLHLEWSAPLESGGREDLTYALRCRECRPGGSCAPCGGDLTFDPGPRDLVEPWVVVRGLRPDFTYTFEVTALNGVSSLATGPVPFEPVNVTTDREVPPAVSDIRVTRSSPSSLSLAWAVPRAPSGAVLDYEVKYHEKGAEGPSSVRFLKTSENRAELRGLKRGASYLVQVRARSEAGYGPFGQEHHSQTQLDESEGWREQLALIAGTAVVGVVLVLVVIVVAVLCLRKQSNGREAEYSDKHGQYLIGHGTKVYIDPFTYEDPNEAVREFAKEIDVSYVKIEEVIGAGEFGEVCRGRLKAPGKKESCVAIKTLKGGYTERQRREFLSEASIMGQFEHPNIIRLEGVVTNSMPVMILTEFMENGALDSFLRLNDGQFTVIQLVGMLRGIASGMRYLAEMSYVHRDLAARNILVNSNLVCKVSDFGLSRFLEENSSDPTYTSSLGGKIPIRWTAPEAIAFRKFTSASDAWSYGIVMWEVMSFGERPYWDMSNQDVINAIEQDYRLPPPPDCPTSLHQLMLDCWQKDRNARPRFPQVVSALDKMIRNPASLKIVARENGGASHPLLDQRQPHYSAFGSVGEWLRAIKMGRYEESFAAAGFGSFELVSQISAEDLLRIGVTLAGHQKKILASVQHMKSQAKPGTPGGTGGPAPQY
# CYP2C19 activ: human CYP2C19 activators, primary screen, biochemical, luminescence; activation factor at 5 µM; Cytochrome P450 2C19 (Homo sapiens), P33261; 96,000 tested, under 10 active; recombinant CYP2C19, luciferin-H EGE luminescence; active compounds read high; 0 = fully inhibited enzyme, 1 = untreated enzyme; AID 1025, 2008;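 active = activation factor of at least 2 at 5 µM in the primary screen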;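 note: 0 = wells with 2.5 mM tranylcypromine and 1 = vehicle-only wells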
# CYP2C9 inh: blockers of cytochrome P450 2C9 activity – biochemical, luminescence, ADME assay, primary screen | P11712 | 96,000 tested, 20% active | inhibition, % at 5 µM | CYP2C9 Supersomes, luciferin-H conversion;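 active = blocking of liver enzyme CYP2C9 beyond about 50% at 5 µM, limit read from the data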
# An asterisk follows results filed as active; / = not tested or not shown.
SMILES,CYP2C19 inh,CYP2C9 act,EphB4 ephrin blk,CYP2C19 activ,CYP2C9 inh
CCOC(=O)c1c(NC(=O)c2ccoc2C)sc(C(=O)N(C)C)c1C,57*,0.2,-15,0.4,83*
CCOC(=O)CSc1nc2cccnc2n1-c1ccc(F)cc1,36,0.8,3,0.6,18
Cc1onc(-c2ccccc2)c1C(=O)Nc1ccccc1N1CCOCC1,99*,0.2,/,0,81*
Cc1ccc(S(=O)(=O)N2CCOCC2)cc1C(=O)O,-3,1,/,1,-1
CC[N+](CC)(CCO)CCCN1C(=O)C2CC=C(Cl)CC2C1=O (stereo unspecified),-13,1.1,-4,1.1,-11
COc1cc(C)c(S(=O)(=O)N2CCOCC2)cc1C(C)C,53*,0.9,-10,0.5,10
Cc1ccc2c(c1)CCCN2C(=O)c1c(C)noc1C,47,0.6,4,0.5,35
COc1ccc(N(CN2C(=O)C3C4C=CC(C4)C3C2=O)C(=O)c2ccco2)cc1 (stereo unspecified),/,/,-7,/,/
CC1(C)C2([N+](=O)[O-])CN3CC1([N+](=O)[O-])CN(C2)C31CCCC1,-8,1,1,1.1,3
CCCCNC(=O)Cc1coc2ccc3ccccc3c12,64*,3.1*,0,0.4,-208
CS(=O)(=O)N1CCN(c2ccccc2NC(=O)Cc2ccccc2)CC1,62*,0.5,1,0.4,50
Cc1cc(O)ccc1Nc1nc2ccccc2nc1Nc1ccc(O)cc1C,87*,0,2,0.1,96*
CCN1CCCC1CNS(=O)(=O)c1cc(Br)cc2c1N(C(=O)C1CC1)CC2 (stereo unspecified),-5,0.5,/,1,48
CCC(C)(C)n1nnnc1CN1CCSCC1,27,1.1,3,0.7,-6
Cc1ccccc1OCC(=O)Nn1c(COc2ccccc2)nc2ccccc2c1=O,34,0,1,0.7,100*
COC(=O)c1ccc(CSCC(=O)Nc2cc(OC)cc(OC)c2)o1,45,0.4,-4,0.5,64*
CC12CC(c3ccccc3O1)N(C(=O)c1ccco1)C(=O)N2c1ccccc1 (stereo unspecified),-5,1.1,/,1,-6
Cc1nc(NCc2ccco2)[nH]c(=O)c1CCC(C)C,57*,0.9,3,0.4,14
CCN1CCN(C(=O)c2ccc(COc3ccc(Cl)cc3)o2)CC1,-3,1,4,1,1
Cc1ccc(Nc2nnc(SCC(=O)NCc3ccco3)s2)cc1,44,0.4,/,0.6,58*
Cn1c(NCCCO)nc2c(c1=O)C1(CCCCC1)Cc1ccccc1-2,78*,0.2,-4,0.2,83*
CCN(C#N)c1nc(NC(C)C)nc(NC(C)C)n1,33,0.3,7,0.7,73*
CCS(=O)(=O)/N=C(\N)c1ccccc1,5,1.2,-6,0.9,-23
CCCc1ccc(Oc2cn[nH]c2-c2ccc(O)cc2O)cc1,96*,0.1,-1,0,89*
Cc1ccccc1Nc1nc(CSc2nnnn2-c2ccccc2)cs1,94*,0.5,-3,0.1,51*
SMILES,CYP2C19 inh,CYP2C9 act,EphB4 ephrin blk,CYP2C19 activ,CYP2C9 inh
Cc1ccc(S(=O)(=O)NCC(=O)N2CCC(C)CC2)cc1,72*,1,4,0.3,-3
O=C(O)C(Cc1ccccc1)N1Cc2ccccc2C1=O (stereo unspecified),-4,0.8,5,1,17
CC(C)(C)CNc1cc(N2CCCC2)ccc1[N+](=O)[O-],4,0.7,3,1,29
Nn1c(SCC(=O)Nc2ccc(F)c(F)c2)nnc1C1CCCCC1,23,0.7,11,0.8,30
CCn1c(SCC(=O)c2cc(OC)ccc2OC)nnc1C1CC1,94*,1,-5,0.1,-3
O=C(O)c1cccc(N2C(=O)CSC2c2c(F)cccc2Cl)c1 (stereo unspecified),/,/,1,/,/
COc1ccccc1NC(=O)Nn1cnnc1,-20,1.1,/,1.2,-12
O=C(O)c1ccc(CSCc2ccco2)cc1,15,1,-4,0.8,-4
Cc1ccc2[nH]c(=O)c(CN(Cc3cccnc3)Cc3nnnn3CCN3CCOCC3)cc2c1,27,0.8,7,0.7,16
c1ccc(Cn2nnnc2C(c2ccccn2)N2CCN(c3ccccc3)CC2)cc1 (stereo unspecified),61*,0.5,5,0.4,46
CO/N=C/NC(=O)NOCc1ccc(Cl)cc1Cl,52*,0.9,-1,0.5,14
COC1(OC)N=C(N)C2(C#N)C(c3cccc(Oc4ccccc4)c3)C12C#N (stereo unspecified),59*,0.4,0,0.4,56*
CC1Cc2ccccc2N1Cc1nc2cc(C(F)(F)F)ccc2c(=O)[nH]1 (stereo unspecified),43,0.5,-5,0.6,51*
Cc1ccc(-c2csc3ncn(-n4c(C)ccc4C)c(=O)c23)o1,87*,0.5,1,0.1,47
O=C(/C=C/c1ccc(OCCCF)cc1)NCc1cccc(Cl)c1,24,0.9,1,0.8,9
C=CCOC(=O)c1sc(NC(=O)c2ccco2)nc1C,16,0.2,-4,0.8,82*
Nc1ncnc2c1ncn2CCN1CCOCC1,90*,0.5,8,0.1,48
COc1ccc(OCC(O)COc2ccc(OC)cc2)cc1,89*,0.5,/,0.1,50
Cc1cc(C)cc(OC(=O)CS(=O)c2ccc(C(F)(F)F)cc2[N+](=O)[O-])c1 (stereo unspecified),-3,2*,-5,1,-102
Cc1ccc2nc(-c3cccc(NC(=O)c4ccco4)c3)[nH]c2c1,91*,0.1,-5,0.1,91*
CC1(C)CC(=O)C2=C(C1)N(C1CCCCC1)C(=O)C2(O)C(F)(F)F (stereo unspecified),20,1,0,0.8,0
CN(C1CCS(=O)(=O)C1)S(=O)(=O)c1cccc2nsnc12 (stereo unspecified),-3,1.1,-6,1,-10
Cc1ccc2[nH]c3c(c2c1)CN(C(=O)CN1CCN(c2ccccc2F)CC1)CC3,23,0.5,0,0.8,53*
O=C(NC1CCCCC1)NC1CCN(C(=S)NCc2ccco2)CC1,15,0.9,3,0.8,13
COCCCNC(=O)CCCn1c(=O)[nH]c2ccccc2c1=O,-8,1,1,1.1,0
CCC(C)(C)n1nnnc1C(c1cc2cc(OC)ccc2[nH]c1=O)N1CCc2ccccc21 (stereo unspecified),63*,0,5,0.4,100*
C=CCn1c(=NC(=O)C2CC2)sc2cc(NC(C)=O)ccc21,41,0.8,-1,0.6,20
